The values below come from the supplement of paper PMC6522484.

The structures appear in SMILES notation. ± gives the standard deviation of the averaged measurements.

Assay [1] relates to DLD1. Put plainly: cell viability (CellTiter-Glo) relative to plate median (fraction of plate median); higher = more viable cells. The settings on record: 5 µM; treatment time 24 h; reporter: 7TFP. An outline of the steps:
(§1)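 After seeding in 384-well plates, colorectal cancer cell lines carrying stable lentiviral TCF/Wnt firefly luciferase reporters (7TFP or TCF4/Wnt) were left 24 h. Library compounds were then added at a final 5 µM for 24 h. A Tecan F500 reader measured firefly luciferase or CellTiterGlo luminescence on parallel plates, with each well normalised to the plate median by webcellHTS2 (additive, no log transformation), and two independent replicates averaged.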
Background: ATP-based viability assays read luminescence as a measure of living cells.

The subject of a further assay is HCT116. Described as above. The settings on record: 5 µM; treatment time 24 h; reporter: TCF4/Wnt. An outline of the steps:
as §1

Assay [2] deals with SW480. Described as above. The settings on record: 5 µM; treatment time 24 h; reporter: 7TFP. An outline of the steps: as §1
The subject of assay [3] is DLD1. Put plainly: TCF/Wnt firefly luciferase reporter signal relative to plate median (fraction of plate median); higher = higher Wnt reporter signal. As to conditions: 5 µM; treatment time 24 h; reporter: 7TFP. An outline of the steps:
as §1

In assay [4] the test system is SW480. The assay is described as above. The settings on record: 5 µM; treatment time 24 h; reporter: 7TFP. An outline of the steps: as §1

Take `CCCC(C)C1(CC)C(=O)NC(=O)NC1=O` (stereo not given): the cell viability with DLD1 [1] was found to be 1 ± 0.079; in the assay with HCT116 it was 0.981 ± 0.02; in the assay with SW480 [2], 0.978 ± 0.0014. The “TCF/Wnt firefly luciferase reporter signal” value in the assay on DLD1 [3] was found to be 0.948 ± 0.018; with SW480 [4], 0.933 ± 0.11.
For `COc1ccc(CCN2CCC(Nc3nc4ccccc4n3Cc3ccc(F)cc3)CC2)cc1`, the values for the cell viability in the assay on DLD1 [1], in the assay on HCT116 and in the assay with SW480 [2] were 0.977 ± 0.089, 0.982 ± 0.069 and 1.06 ± 0.021, respectively. Also, the results for the “TCF/Wnt firefly luciferase reporter signal” value in the assay on DLD1 [3] and in the assay with SW480 [4] were 1.01 ± 0.017 and 1.035 ± 0.0071, respectively.
Regarding `CN1C[C@H](CNC(=O)OCc2ccccc2)C[C@@H]2c3cccc4c3c(cn4C)C[C@H]21`, the figures for the cell viability in the assay on DLD1 [1], in the assay with HCT116 and in the assay with SW480 [2] were 1.03 ± 0.049, 1.03 ± 0.069 and 1.09 ± 0.057, respectively. Besides, the “TCF/Wnt firefly luciferase reporter signal” value with DLD1 [3] turned out to be 0.986 ± 0.049; in the assay with SW480 [4] it was 1.01 ± 0.052.
With `C[C@H]1CC[C@]2(NC1)O[C@H]1C[C@H]3[C@@H]4CC[C@H]5C[C@@H](O)CC[C@]5(C)[C@H]4CC[C@]3(C)[C@H]1[C@@H]2C`, the cell viability was determined as 0.956 ± 0.076 with DLD1 [1], 1.01 ± 0.052 with HCT116 and 0.988 ± 0.06 in the assay with SW480 [2]. The “TCF/Wnt firefly luciferase reporter signal” value in the assay with DLD1 [3] was found to be 1.03 ± 0.035; with SW480 [4] it was 1.09 ± 0.057.
On to `CC(C)(C)NCC(O)c1cc(Cl)c(N)c(Cl)c1` (stereo not given), for which the cell viability in the assay on DLD1 [1] was 1.01 ± 0.024; in the assay with HCT116, 1.03 ± 0.05; in the assay with SW480 [2], 0.922 ± 0.012. For the same compound, the results for the “TCF/Wnt firefly luciferase reporter signal” value with DLD1 [3] and in the assay on SW480 [4] were 0.97 ± 0.038 and 0.942 ± 0.0071, respectively.
As for `c1ccc2c(c1)sc1ccccc12`, the values for the cell viability in the assay on DLD1 [1], in the assay with HCT116 and in the assay on SW480 [2] were 1 ± 0.026, 0.97 ± 0.11 and 1.01 ± 0.049, respectively. Besides, the “TCF/Wnt firefly luciferase reporter signal” value in the assay on DLD1 [3] came to 0.867 ± 0.033; in the assay on SW480 [4], 0.935 ± 0.036.
For `C=C(C)[C@H]1CN[C@H](C(=O)O)[C@H]1CC(=O)O`, the results for the cell viability with DLD1 [1], with HCT116 and with SW480 [2] were 0.986 ± 0.035, 1.01 ± 0.099 and 0.97 ± 0.0042, respectively. For the same compound, the “TCF/Wnt firefly luciferase reporter signal” value stood at 0.923 ± 0.11 in the assay on DLD1 [3] and 0.947 ± 0.047 in the assay on SW480 [4].
Consider `COc1ccc(C(=O)O)cc1OC`, for which the cell viability in the assay with DLD1 [1] is 0.902 ± 0.18; in the assay on HCT116, 1.04 ± 0.098; with SW480 [2] it was 0.984 ± 0.023. For the same compound, the “TCF/Wnt firefly luciferase reporter signal” value stood at 0.949 ± 0.087 in the assay with DLD1 [3] and 0.9985 ± 0.0021 with SW480 [4].
On to `CC(=O)CC1CCCCN1` (stereo not given), for which the results for the cell viability in the assay with DLD1 [1], in the assay on HCT116 and in the assay with SW480 [2] were 0.961 ± 0.055, 1.03 ± 0.043 and 0.993 ± 0.0099, respectively. Moreover, the “TCF/Wnt firefly luciferase reporter signal” value with DLD1 [3] was determined as 0.92 ± 0.09; in the assay with SW480 [4], 0.977 ± 0.018.
As for `CC(C)=CCCC1(C)C=Cc2c(O)c3c(c(CC=C(C)C)c2O1)OC12C(CC4CC1C(C)(C)OC2(C/C=C(/C)C(=O)O)C4O)C3=O` (stereo not given), the cell viability in the assay with DLD1 [1] was found to be 0.979 ± 0.087; in the assay with HCT116, 1.04 ± 0.014; with SW480 [2] it was 1.08 ± 0.028. Further, the results for the “TCF/Wnt firefly luciferase reporter signal” value with DLD1 [3] and in the assay with SW480 [4] were 0.975 ± 0.027 and 0.807 ± 0.036, respectively.
Turning to `COc1cc([C@@H]2c3cc4c(cc3[C@H](O)[C@H]3COC(=O)[C@@H]23)OCO4)cc(OC)c1OC`, the cell viability amounted to 1.04 ± 0.1 with DLD1 [1], 0.774 ± 0.025 in the assay on HCT116 and 1.22 ± 0.11 with SW480 [2]. Besides, the “TCF/Wnt firefly luciferase reporter signal” value was determined as 0.819 ± 0.052 with DLD1 [3] and 0.887 ± 0.057 in the assay on SW480 [4].
For the compound `CCCCOC(=O)c1ccccc1C(=O)OCCCC`, the cell viability in the assay with DLD1 [1] is 0.944 ± 0.044; in the assay with HCT116 it was 0.98 ± 0.013; in the assay on SW480 [2], 0.96 ± 0.071. Further, the “TCF/Wnt firefly luciferase reporter signal” value in the assay with DLD1 [3] was 0.847 ± 0.16; in the assay on SW480 [4] it was 0.939 ± 0.03.
In the case of `FC(F)(F)c1cccc(N2CCNCC2)c1`, the figures for the cell viability in the assay on DLD1 [1], with HCT116 and in the assay with SW480 [2] were 1.04 ± 0.13, 1.05 ± 0.086 and 1.02 ± 0.014, respectively. In addition, the “TCF/Wnt firefly luciferase reporter signal” value stood at 0.943 ± 0.015 in the assay on DLD1 [3] and 1.02 ± 0.045 with SW480 [4].
Take `C=CCN1CC[C@]23c4c5ccc(O)c4O[C@H]2C(=O)CC[C@@]3(O)[C@H]1C5`: the cell viability with DLD1 [1] stood at 1.04 ± 0.05; with HCT116, 0.936 ± 0.011; with SW480 [2], 1.08 ± 0.014. Also, the results for the “TCF/Wnt firefly luciferase reporter signal” value in the assay with DLD1 [3] and in the assay with SW480 [4] were 0.959 ± 0.011 and 0.918 ± 0.019, respectively.
